# aSyn UTR act: Activators working through SNCA 5'UTR binding (MLPCN); AID 1814; activity score, % (tested at 7.5 µM), hits read low; alpha-synuclein 5'UTR reporter, activators screen; 7.1% of 300,000 active; in the data active means activity score below about -60%
# The depositor's hits bear a star. The list is a sample of the results.
SMILES,aSyn UTR act
O=C(/C=C/c1c[nH]c2ccccc12)c1ccccc1,-330.2*
Cc1nc(-c2ccc(Cl)cc2)sc1C1(C)CC(c2ccccc2)=NO1 (configuration not stated),-134.2*
N#Cc1ccsc1NC(=O)COC(=O)c1ccc(NC(N)=O)cc1,-78.0*
Cc1c(-c2nc(N)nc(Nc3ccc(F)cc3)n2)oc2ccccc12,-95.3*
Clc1ccccc1CN1CCN(/N=C/C=C\c2ccco2)CC1,-78.3*
CC(C)c1ccc2c(c1)CCC1C(C)(CN)CCCC21C (configuration not stated),96.7
Cc1ccc(C(=O)Nc2cc(Cl)ccc2OC(=O)c2ccc(C)cc2)cc1,-226.8*
O=C(Nc1ccc2ccccc2c1)c1cc(F)c(F)cc1Cl,-140.4*
COc1cc(SC)ccc1C(=O)Nc1ccccc1,-184.1*
COC(=O)c1ccc2c(c1)C(C)(C)C(/C=C/c1ccccc1O)=[N+]2C,118.3
CCc1c(C)sc(NC(=O)c2cc(C)on2)c1C#N,-103.2*
[N-]=[N+]=CC(=O)C(O)(c1ccccc1)C(Cl)c1ccccc1 (configuration not stated),47.0
Cc1cnc(C(=O)Nc2ccc(N3CCOCC3)cc2)cn1,-73.5*
CC(C)n1c(CN(C)Cc2ccccc2)nc2c1c(=O)n(C)c(=O)n2C,64.3
Cc1ccc(NC(=S)/C(=C(\[O-])c2ccc(C)c([N+](=O)[O-])c2)[n+]2ccccc2)cc1C,-157.5*
CN=C1S/C(=C\c2ccc(N3CCCC3)c(F)c2)C(=O)N1C,-139.3*
C=CCn1c(C)nc2c(sc3nc4c(cc32)COC(C)(C)C4)c1=O,-130.2*
C/C(=N\NC(=O)c1cc(-c2ccc(C)s2)[nH]n1)c1ccco1,-167.9*
COc1ccc2c(c1)Cc1sc(NC(=O)c3ccccc3)nc1-2,-223.4*
COc1ccc(NC(=O)c2cccs2)cc1O,-134.9*
COc1cc(CO)ccc1OCc1ccc(Cl)nc1,-102.5*
CCc1ccccc1NC(=O)Nc1ccc2c(c1)OCO2,-78.6*
COc1ccc2o/c(=N\O)c(C(=O)Nc3ccc(C)cc3)cc2c1,-281.7*
Cc1ccc(OCCCCCCN2CCNCC2)cc1,-64.0*
Cc1nc2ccc3nc(NC(=O)c4ccco4)sc3c2s1,-152.2*
SMILES,aSyn UTR act
Cc1ccccc1OCc1nc(-c2ccc(NC(=O)c3cccs3)cc2)no1,-276.5*
O=C(Nc1ccccc1O)c1ccc(Cl)cc1,-254.7*
CC(CNC(=O)c1ccc(OC2CCN(Cc3ccccn3)CC2)cc1)c1ccccc1 (configuration not stated),-97.0*
CCCN1CN=C(Nc2nc3ccccc3o2)NC1,-112.9*
Nc1cccc(-c2cn3cc(C(F)(F)F)cc(Cl)c3n2)c1,-99.9*
Cc1nc(-c2ccccc2)sc1C1(C)CC(c2ccccc2F)=NO1 (configuration not stated),-75.6*
Cc1ccnc(NC(=S)NC(=O)/C=C/c2ccco2)c1,-333.7*
O=C(CC(=O)c1ccccc1)Nc1ccccn1,-130.1*
Cc1ccc(NC(=O)CCc2ccc(C)o2)c(Br)c1,-72.1*
Oc1c(N=NC(=S)Nc2ccccc2F)c2ccccc2n1Cc1ccc(Cl)cc1,70.1
C/C(=N\NC(=O)c1ccncc1)c1ccc(NC(=O)c2ccc(Cl)cc2)cc1,-115.9*
O=C(COc1ccccc1)Nc1nccs1,-99.9*
COc1ccc(O)c(/C=N/NC(=S)Nc2cccc(S(=O)(=O)N(C)C)c2)c1,74.1
COC(=O)CNC(=O)C1(C)C=CCN1C(=O)c1ccccc1 (configuration not stated),-73.6*
O=C(/C=C/c1ccco1)Oc1cc(Br)cc(/C=N/NC(=O)c2ccccc2O)c1,95.9
COc1ccc(Nc2cc(Nc3ccccc3)ncn2)cc1,-80.9*
CCC(C)Nc1nc(-c2ccccn2)nc2ccccc12 (configuration not stated),68.6
c1ccc(N2CCN(c3nc4cc5c(cc4s3)OCO5)CC2)cc1,-142.4*
COc1ccc(CCNc2ncnc3sc(C)cc23)cc1OC,77.4
COCC(=O)Nc1nc(-c2ccccc2)ns1,-77.8*
NC(=O)c1ccc2nc(NC(=O)c3ccc(N)cc3)sc2c1,-78.7*
COc1ccc(/C=N/NC(=O)c2sccc2C)c2ccccc12,-110.2*
Cc1cccc(NC(=O)c2cc3cc([N+](=O)[O-])ccc3s2)n1,-85.0*
COc1ccc(-c2cn3cccnc3n2)cc1NS(=O)(=O)c1ccccc1,-98.0*
COc1cc(C(=O)Nc2ccc(N(C)C)cc2)c([N+](=O)[O-])cc1OC,-75.1*
SMILES,aSyn UTR act
COc1ccc(NC(=O)c2oc3ccccc3c2C)c(OC)c1,-215.6*
O=c1c(Cl)nc2cc(Cl)ccc2n1CCNc1ncc(C(F)(F)F)cc1Cl,109.5
Cc1ccc(OCCCn2c(=O)sc3ccccc32)cc1,-65.0*
COc1cccc(/C=N/NC(=O)c2cc3cc([N+](=O)[O-])ccc3s2)c1O,107.0
COc1cccc(-c2cc(C(=O)NC3CCCC3)no2)c1,-115.1*
CCOc1cc(C2c3c(n[nH]c3C)C(=O)N2c2ccc(Br)cc2)ccc1O (configuration not stated),-61.8*
COc1ccc(NC(=O)CSc2ccccc2)c(OC)c1,-100.5*
Cc1ccc(/C=C/C(=O)Nc2cccc3cccnc23)o1,-132.3*
Cc1snc2sc(C(=O)c3ccc(Br)cc3)c(N)c12,-101.4*
O=C(Nc1nnc(-c2ccccc2F)s1)c1cccnc1,-115.7*
c1coc(CNc2nc(-c3ccncc3)cs2)c1,-92.1*
Cc1ccccc1NC(=S)N=Nc1c(O)n(C)c2ccc(S(=O)(=O)N3CCOCC3)cc12,77.9
CCc1c(C(=O)Nc2ccccc2C(N)=O)csc1C,-62.3*
COc1ccc(/C=C2/SC(=S)N(CCCC(=O)Nc3ccc(O)cc3)C2=O)cc1,68.0
c1ccc2c(c1)NC1(CCCCCC1)n1c-2nc2ccccc21,-142.2*
O=C(/C=C/c1ccccc1Cl)c1ccc(O)cc1,-359.6*
COc1cc(CNCc2ccccn2)ccc1OCc1ccc(Cl)c(Cl)c1,-113.7*
Oc1ccccc1C=Nc1ccccc1-c1nc2ccccc2[nH]1,-123.0*
Cc1ccc(OCC(=O)Nc2sc3c(c2C#N)CCC3)cc1,-99.0*
CCC(=O)NC(c1ccc(Cl)cc1Cl)c1ccc2cccnc2c1O (configuration not stated),75.3
C=CCn1c(-c2ccc(OC)cc2)nc2ccccc21,-73.3*
O=C1OC(c2ccccc2)=C/C1=C/N1CCCCC1,-184.5*
O=C(O)c1ccc(N=Nc2c(O)[nH]c3cc(Cl)ccc23)cc1,-294.4*
O=C(NCCc1ccccc1)c1cnc2ccccc2n1,-99.2*
Cc1cc2c(cc1C)NC(CC(=O)NCc1ccccc1)C(=O)N2 (configuration not stated),-77.3*
CN(C)c1ccc(NC(=O)c2sc(SCC(=O)Nc3nccs3)nc2N)cc1,-156.0*
CCOc1ccc(OCCn2nnc3ccccc3c2=O)cc1,-120.8*
Fc1cccc(Nc2cc(-n3cccn3)ncn2)c1,-147.5*
CC(C)(C)c1ccc(Oc2ccc(N)cn2)cc1,87.0
Cc1ccc(N2CN=C3SCC(=O)N3C2)cc1C,-120.9*

# Screening results: PubChem, Broad Institute
